Experimental findings from PubChem BioAssay (Tox21) are described below.

Inconclusive results are not listed. A call without a number means that no potency is given here. A number with no mark means an inactive call. The source made the active and inactive calls. Calls follow the shape of the full dose curve.
Potency is read from the fitted curve at half-maximal effect.

A short description of this assay: qHTS assay to identify small molecule agonists of H2AX - cell viability counter screen (AID 1224847). Also: nearly all actives have a fitted effect of over 30% in size. As to activity change, negative = cytotoxicity: top concentration of the series differs between compounds. The note with it: CHO-K1 viability, CellTiter-Glo luminescence, 3 h; series mostly up to 154 µM; activity change, negative = cytotoxicity: at the top concentration. An excerpt:
National Center for Advancing Translational Sciences [NCATS]
NIH Chemical Genomics Center [NCGC]
U.S. Environmental Protection Agency [EPA]
National Institutes of Environmental Health Sciences [NIEHS]
National Toxicology Program [NTP]
U.S. Food and Drug Administration [FDA]
HTRF phospho-H2AX (Ser139) assay (Cisbio Bioassays, US) enables the quantitative detection of the histone variant H2AX when phosphorylated on serine 139. When double-stranded DNA breaks, either by ionizing radiation or endogenous physiological processes, H2AX becomes phosphorylated at Ser139. This phospho-Ser139 serves as a sensitive biomarker for the detection of such breaks, localizing the site of DNA repair. So, HTRF phospho-H2AX Ser139 is a pertinent assay to study genome stability, the cell cycle, DNA repair, and it serves as a biomarker for cancer, and to understand aging. Wild type CHO-K1 cells were used to identify the inducers of Phospho-H2AX Ser 139 from the Tox21 compound collections. Also cytotoxicity of the Tox21 10K compound library against the CHO-K1 cell line was tested by measuring the cell viability using CellTiter-Glo assay (Promega, Madison, WI).
Tox21 Assay Protocol Summary:
The CHO-K1 cells suspended in culture medium containing 10% FBS were dispensed at 1000 cells/ 3 ul/well in 1536-well white wall/solid bottom plates (Greiner Bio-One North America, NC) using a Multidrop Combi (Thermo Fisher Scientific Inc., Waltham, MA). After the assay plates were incubated at 37C overnight, 23 nl of compounds at 15 concentrations (from 5-48 columns) or positive control (from 1 to 4 columns) were transferred to the assay plates using a Pintool station (Wako, San Diego, CA) into each well resulting in a final DMSO concentration of 0.76%. After 3hr incubation at 37C, 3 uL/well CellTiter-Glo luminescent cell viability reagent (Promega Corporation, Madison, WI) was added using a Flying Reagent Dispenser (FRD) (Aurora Discovery, CA). After incubation at room temperature for 30 min, the luminescence intensity was read using a ViewLux plate reader (PerkinElmer, Waltham, MA).
In the case of `CC(C)C#N`, the Potency result was “inactive”.
On the same count and under the same terms, the entry for `O=C(NC(=O)c1c(F)cccc1F)Nc1cc(Cl)c(OC(F)(F)C(F)C(F)(F)F)cc1Cl` (stereo not given) is “inactive”.
In the case of `O=[N+]([O-])c1ccc([As](=O)(O)O)cc1`, the “activity change, negative = cytotoxicity” value was -0.984% [at 70.9 µM].
Regarding `C1CN2CCN1CC2`, the Potency entry is “inactive”.
For the molecule `c1ccc(-c2ccccc2)cc1`, the Potency entry was “inactive”.
For the molecule `Cc1ccccc1O`, the Potency entry was “inactive”.
Still for that read-out and setting: the entry for `CCCCN(CC)C(=O)SCCC` is “inactive”.
As to `CCCCCCCCCl`, the Potency result is “inactive”.
For the molecule `Cn1cc(-c2ccccc2)c(=O)c(-c2cccc(C(F)(F)F)c2)c1`, the Potency entry is “inactive”.
Same read-out and setting: with `CC(C)(Cl)Cl` the entry was “inactive”.
`CN(N=O)c1ccccc1`: the Potency result is “inactive”.
For the molecule `Nc1c(Cl)c(Cl)nc(C(=O)O)c1Cl`, the Potency entry is “inactive”.
Consider `O=C1CCCN1`, for which the Potency entry is “inactive”.
Take `CCCCCCCCCCCC#N`: the Potency entry was “inactive”.
Regarding `BrCCBr`, the Potency entry is “inactive”.
On to `CCC12COCN1COC2`, for which the Potency result was “inactive”.
Same read-out and setting: the entry for `CCNc1nc(NC(C)(C)C)nc(SC)n1` is “inactive”.
For `[O-][Cl+2]([O-])O`, the Potency result is “inactive”.
With `Cc1cccc([N+](=O)[O-])c1`, the Potency result is “inactive”.
The same measure, in the same setting: with `Cc1cc(-c2cc(C)c(N)c(C)c2)cc(C)c1N` the entry was “inactive”; with `CCOC(=O)c1ccccc1C(=O)OCC`, “inactive”; with `CC(C)NC(=O)N1CC(=O)N(c2cc(Cl)cc(Cl)c2)C1=O`, “inactive”.
Take `c1ccc(OP(Oc2ccccc2)Oc2ccccc2)cc1`: the Potency entry was “inactive”.
For the molecule `Clc1cccc(Cl)c1Cl`, the Potency entry was “inactive”.
With `CN(C)N=O`, the Potency result is “inactive”.
As to `C1CC2OC2CC1C1CO1` (stereo not given), the Potency entry is “inactive”.
As to `Oc1ccccc1Cl`, the Potency entry is “inactive”.
Take `Nc1ccc(Oc2ccc(N)cc2)cc1`: the Potency entry was “inactive”.
`CCCCOC(=O)c1ccccc1C(=O)OCCCC`: the Potency entry was “inactive”.
With `C#CCN(C)[C@H](C)Cc1ccccc1`, the Potency result was “inactive”.
With `COC(=O)c1ccccc1C(=O)OC`, the Potency entry was “inactive”.
For the molecule `CCOP(=S)(OCC)Oc1cnc2ccccc2n1`, the “activity change, negative = cytotoxicity” value was 2.47%.
As for `CCCC1COC(Cn2cncn2)(c2ccc(Cl)cc2Cl)O1` (stereo not given), the Potency was 115 µM (active).
As to `c1ccc2c(c1)Oc1ccccc1O2`, the Potency entry is “inactive”.
For `O=NN1CCCC1`, the Potency result is “inactive”.
As for `C=C(C)CCl`, the Potency result was “inactive”.
For the molecule `COC(=O)c1ccccc1N`, the Potency result is “inactive”.
`OCCN(CCO)CCO`: the Potency entry was “inactive”.
Still for that read-out and setting: the entry for `COC(=O)NS(=O)(=O)c1ccc(N)cc1` is “inactive”; for `O=c1[nH]c2ccccc2c(=O)o1` it is “inactive”.
